For eleven compounds, Percent Effect results are on record in ChEMBL document CHEMBL3988442, “University of Dundee, Small-Polar-MMV Screening Library” (2021).

Common to all, as to parameters: scale not given: direction of the effect not stated beside the values
Test [1] concerns the target Protein translocase subunit SecA (Escherichia coli (strain K12)) (UniProt P10408). The test can be described thus: Assay to Identify E. coli SecA ATPase Inhibitors. In kind it is functional. As to conditions: 30 µM.
Test [2] has as its target T1, Ubiquitin-activating enzyme e1, putative (Leishmania donovani (strain BPK282A1)) (UniProt E9BSI1).
T1 sequence (whole entry): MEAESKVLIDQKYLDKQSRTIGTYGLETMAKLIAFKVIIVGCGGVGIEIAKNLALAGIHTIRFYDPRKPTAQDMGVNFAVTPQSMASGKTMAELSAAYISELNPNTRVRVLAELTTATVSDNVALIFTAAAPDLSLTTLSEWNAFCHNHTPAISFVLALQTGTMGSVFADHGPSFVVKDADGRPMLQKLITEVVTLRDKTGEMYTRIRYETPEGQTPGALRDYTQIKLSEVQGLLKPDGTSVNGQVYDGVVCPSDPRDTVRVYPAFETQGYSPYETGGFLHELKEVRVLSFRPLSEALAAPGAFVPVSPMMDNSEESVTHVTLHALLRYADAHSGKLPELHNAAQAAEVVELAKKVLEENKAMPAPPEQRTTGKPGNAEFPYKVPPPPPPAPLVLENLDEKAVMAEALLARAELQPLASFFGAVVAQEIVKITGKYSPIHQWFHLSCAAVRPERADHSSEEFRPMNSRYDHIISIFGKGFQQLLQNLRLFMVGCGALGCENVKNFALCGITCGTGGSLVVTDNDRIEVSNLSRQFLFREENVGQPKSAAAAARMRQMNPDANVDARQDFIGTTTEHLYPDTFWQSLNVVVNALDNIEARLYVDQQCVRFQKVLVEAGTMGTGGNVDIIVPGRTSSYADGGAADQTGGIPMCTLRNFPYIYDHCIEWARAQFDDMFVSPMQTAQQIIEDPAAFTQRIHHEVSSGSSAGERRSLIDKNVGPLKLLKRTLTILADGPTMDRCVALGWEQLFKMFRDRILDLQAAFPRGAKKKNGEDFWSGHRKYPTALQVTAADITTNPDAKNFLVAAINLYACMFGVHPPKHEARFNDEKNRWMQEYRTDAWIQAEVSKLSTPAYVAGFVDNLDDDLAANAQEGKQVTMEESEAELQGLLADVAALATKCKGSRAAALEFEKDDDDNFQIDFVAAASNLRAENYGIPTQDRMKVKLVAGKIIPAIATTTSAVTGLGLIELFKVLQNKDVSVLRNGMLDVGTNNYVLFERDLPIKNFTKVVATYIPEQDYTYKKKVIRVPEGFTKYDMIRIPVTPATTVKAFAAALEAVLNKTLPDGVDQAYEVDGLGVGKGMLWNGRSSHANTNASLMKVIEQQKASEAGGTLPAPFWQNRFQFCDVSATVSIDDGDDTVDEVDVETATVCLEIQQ
The test is described as follows: Leishmania donovani Ubiquitin Activating Enzyme (LdE1). As to conditions: 30 µM. It is filed as functional.

Test [3] deals with AMP-activated protein kinase, AMPK (Homo sapiens) (UniProt P54646+O43741+P54619+Q9UGJ0+Q9Y478+Q13131+Q9UGI9). The test is described as follows: AMP-dependent Kinase enzyme assay. An in vitro enzyme assay that detects ADP turnover that is directly proportional to AMPK activity. This uses naive AMPK that is activated during the assay with MK-8722. It is filed as functional. Conditions: 30 µM.

The target in test [4] is Sialic acid-binding Ig-like lectin 9 (Homo sapiens) (UniProt Q9Y336). The test can be described thus: Hs-Siglec9 ALPHAscreen SOP 20170721. As to conditions: 10 µM. (In general: Bead proximity is the source of the signal in Alpha formats.)
Chain of Sialic acid-binding Ig-like lectin 9 (Homo sapiens) (Q9Y336 whole entry): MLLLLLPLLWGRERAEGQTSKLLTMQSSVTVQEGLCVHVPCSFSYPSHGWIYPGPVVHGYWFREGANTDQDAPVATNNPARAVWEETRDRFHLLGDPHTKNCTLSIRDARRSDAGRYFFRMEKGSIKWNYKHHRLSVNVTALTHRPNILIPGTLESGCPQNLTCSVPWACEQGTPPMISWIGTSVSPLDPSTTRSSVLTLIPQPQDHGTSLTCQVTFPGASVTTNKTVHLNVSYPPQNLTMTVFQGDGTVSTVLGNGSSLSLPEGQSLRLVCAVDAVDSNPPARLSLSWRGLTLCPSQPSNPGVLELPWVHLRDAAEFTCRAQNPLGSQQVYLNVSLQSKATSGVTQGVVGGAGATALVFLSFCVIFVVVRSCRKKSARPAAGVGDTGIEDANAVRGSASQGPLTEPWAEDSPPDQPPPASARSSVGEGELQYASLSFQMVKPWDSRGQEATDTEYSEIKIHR
In a further test the test system is Trypanosoma cruzi. The test can be described thus: Trypanosoma cruzi phosphomannomutase and mannose-1-phosphate guanylyltransferase assay. In kind it is functional. As to conditions: 10 µM.
Test [5] concerns the target T2, Arginase-2, mitochondrial (Homo sapiens) (UniProt P78540).
T2 sequence (whole entry): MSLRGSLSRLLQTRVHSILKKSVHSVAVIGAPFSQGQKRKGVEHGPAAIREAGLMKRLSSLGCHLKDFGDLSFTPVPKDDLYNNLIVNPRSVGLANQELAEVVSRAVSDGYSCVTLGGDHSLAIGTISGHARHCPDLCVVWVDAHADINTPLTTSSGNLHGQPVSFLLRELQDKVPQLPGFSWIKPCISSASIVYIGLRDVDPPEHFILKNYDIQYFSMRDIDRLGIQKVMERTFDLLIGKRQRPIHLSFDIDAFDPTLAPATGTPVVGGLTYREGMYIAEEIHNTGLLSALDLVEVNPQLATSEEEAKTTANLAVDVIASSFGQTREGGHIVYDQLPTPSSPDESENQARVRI
The test is described as follows: in vitro enzyme assay to detect the production of urea directly proportional to the activity of Arginase II. Note: in the data most compounds retested in dose-response had high values. In kind it is functional. Conditions: 33.3 µM.

In test [6] the target is T3, Proteasome subunit beta (Trypanosoma cruzi) (UniProt O96673).
T3 sequence (whole entry): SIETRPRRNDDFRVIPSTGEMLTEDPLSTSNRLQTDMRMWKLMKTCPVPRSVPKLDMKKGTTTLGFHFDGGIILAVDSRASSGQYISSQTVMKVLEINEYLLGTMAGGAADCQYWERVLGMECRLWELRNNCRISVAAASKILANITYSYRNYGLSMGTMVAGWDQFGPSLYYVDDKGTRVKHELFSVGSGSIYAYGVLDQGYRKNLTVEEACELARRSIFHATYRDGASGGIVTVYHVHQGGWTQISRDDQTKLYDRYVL
The test is described as follows: Trypanosoma cruzi proteasome chymotrypsin-like activity (TcProtChymo) assay. Note: in the data most compounds retested in dose-response had high values. It is filed as functional. Conditions: 9.37 µM.

The species named for the next test is Homo sapiens. The test is described as follows: To identify inhibition of the IFN signalling (Jak-Stat) pathway via expression of an eGFP reporter gene under the control of an IFN-stimulated response element (ISRE) containing MxA promoter. It is filed as functional. As to conditions: 30 µM. (In general: In a reporter assay the amount or activity of a reporter protein is the signal.)

Test [7] has as its target T4, Tyrosyl-tRNA synthetase, putative (Trypanosoma cruzi (strain CL Brener)) (UniProt Q4DSP6).
T4 sequence (whole entry): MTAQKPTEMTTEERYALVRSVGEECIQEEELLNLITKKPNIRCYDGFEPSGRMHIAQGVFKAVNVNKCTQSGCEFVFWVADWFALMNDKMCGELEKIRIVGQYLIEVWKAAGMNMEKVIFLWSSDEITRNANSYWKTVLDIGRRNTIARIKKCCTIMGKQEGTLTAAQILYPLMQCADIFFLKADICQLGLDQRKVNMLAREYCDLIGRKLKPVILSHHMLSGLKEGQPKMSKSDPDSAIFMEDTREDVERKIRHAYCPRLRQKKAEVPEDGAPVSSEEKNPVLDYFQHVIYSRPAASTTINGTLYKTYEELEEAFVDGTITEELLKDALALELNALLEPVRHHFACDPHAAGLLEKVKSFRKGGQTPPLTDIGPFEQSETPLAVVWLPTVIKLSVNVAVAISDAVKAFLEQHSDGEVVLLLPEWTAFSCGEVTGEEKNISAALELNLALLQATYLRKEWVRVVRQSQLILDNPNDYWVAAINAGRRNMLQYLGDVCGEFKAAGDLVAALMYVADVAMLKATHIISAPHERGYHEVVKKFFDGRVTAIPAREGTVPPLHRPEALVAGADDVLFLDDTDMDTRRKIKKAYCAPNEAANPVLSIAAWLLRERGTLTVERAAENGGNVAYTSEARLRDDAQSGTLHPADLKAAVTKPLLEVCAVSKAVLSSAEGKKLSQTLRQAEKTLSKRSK
The test is described as follows: Trypanosoma cruzi tyrosyl tRNA synthetase (TcYRS) _High Tyrosine SOP. Note: in the data most compounds retested in dose-response had high values. It is filed as functional. Conditions: 30 µM.

Test [8] deals with T4, Tyrosyl-tRNA synthetase, putative (Trypanosoma cruzi (strain CL Brener)). The test can be described thus: Trypanosoma cruzi tyrosyl tRNA synthetase (TcYRS) SOP. In kind it is functional. As to conditions: 30 µM.
The target in test [9] is Chromo domain-containing protein 1 (Saccharomyces cerevisiae (strain ATCC 204508 / S288c) (Baker's yeast)) (UniProt P32657). The test is described as follows: ScCHD-1 Enzyme Inhibition Assay. Note: in the data most compounds retested in dose-response had high values. As to conditions: 30 µM. It is filed as functional.
Chain of Chromo domain-containing protein 1 (Saccharomyces cerevisiae (strain ATCC 204508 / S288c) (Baker's yeast)) (P32657 whole entry, the tested form may be a part): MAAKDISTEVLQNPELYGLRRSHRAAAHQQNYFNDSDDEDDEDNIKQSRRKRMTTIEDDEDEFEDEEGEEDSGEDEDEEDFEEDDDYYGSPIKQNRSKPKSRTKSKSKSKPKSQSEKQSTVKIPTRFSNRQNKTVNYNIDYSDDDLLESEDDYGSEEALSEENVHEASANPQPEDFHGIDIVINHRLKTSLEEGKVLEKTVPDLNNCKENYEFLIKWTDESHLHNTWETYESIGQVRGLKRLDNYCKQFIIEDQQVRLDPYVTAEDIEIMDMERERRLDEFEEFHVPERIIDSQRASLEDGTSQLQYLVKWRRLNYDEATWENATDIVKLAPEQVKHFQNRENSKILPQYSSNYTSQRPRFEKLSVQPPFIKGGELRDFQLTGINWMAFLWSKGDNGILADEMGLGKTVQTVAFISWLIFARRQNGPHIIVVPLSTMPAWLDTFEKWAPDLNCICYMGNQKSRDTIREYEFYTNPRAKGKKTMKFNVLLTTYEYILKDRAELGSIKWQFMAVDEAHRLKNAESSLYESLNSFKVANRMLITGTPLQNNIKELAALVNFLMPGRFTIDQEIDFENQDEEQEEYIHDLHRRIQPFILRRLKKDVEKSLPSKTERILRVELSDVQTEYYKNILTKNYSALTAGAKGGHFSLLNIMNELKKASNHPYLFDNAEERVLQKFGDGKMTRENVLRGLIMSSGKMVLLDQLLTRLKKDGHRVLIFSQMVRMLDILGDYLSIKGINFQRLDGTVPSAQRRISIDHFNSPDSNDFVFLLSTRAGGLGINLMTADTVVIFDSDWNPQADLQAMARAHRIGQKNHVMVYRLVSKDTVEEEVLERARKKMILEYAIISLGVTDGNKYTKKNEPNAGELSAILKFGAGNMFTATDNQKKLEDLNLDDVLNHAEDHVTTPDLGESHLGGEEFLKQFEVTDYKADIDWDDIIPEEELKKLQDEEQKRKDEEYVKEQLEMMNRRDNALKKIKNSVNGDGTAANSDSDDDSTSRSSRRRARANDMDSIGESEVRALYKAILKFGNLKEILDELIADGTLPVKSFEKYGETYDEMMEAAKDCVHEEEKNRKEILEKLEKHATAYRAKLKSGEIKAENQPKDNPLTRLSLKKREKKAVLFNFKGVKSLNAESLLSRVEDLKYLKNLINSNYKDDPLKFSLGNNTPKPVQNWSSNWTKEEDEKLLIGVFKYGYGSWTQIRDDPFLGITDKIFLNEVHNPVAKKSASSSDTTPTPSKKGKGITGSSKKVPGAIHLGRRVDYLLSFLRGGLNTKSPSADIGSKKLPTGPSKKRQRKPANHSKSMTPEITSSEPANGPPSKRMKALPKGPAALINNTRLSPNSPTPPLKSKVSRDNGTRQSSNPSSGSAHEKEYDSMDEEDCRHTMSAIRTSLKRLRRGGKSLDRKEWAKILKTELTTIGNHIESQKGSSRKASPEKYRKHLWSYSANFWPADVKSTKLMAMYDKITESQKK

For some of these results: Entries with a potency or affinity are not part of this list.

Chain of Protein translocase subunit SecA (Escherichia coli (strain K12)) (P10408 whole entry): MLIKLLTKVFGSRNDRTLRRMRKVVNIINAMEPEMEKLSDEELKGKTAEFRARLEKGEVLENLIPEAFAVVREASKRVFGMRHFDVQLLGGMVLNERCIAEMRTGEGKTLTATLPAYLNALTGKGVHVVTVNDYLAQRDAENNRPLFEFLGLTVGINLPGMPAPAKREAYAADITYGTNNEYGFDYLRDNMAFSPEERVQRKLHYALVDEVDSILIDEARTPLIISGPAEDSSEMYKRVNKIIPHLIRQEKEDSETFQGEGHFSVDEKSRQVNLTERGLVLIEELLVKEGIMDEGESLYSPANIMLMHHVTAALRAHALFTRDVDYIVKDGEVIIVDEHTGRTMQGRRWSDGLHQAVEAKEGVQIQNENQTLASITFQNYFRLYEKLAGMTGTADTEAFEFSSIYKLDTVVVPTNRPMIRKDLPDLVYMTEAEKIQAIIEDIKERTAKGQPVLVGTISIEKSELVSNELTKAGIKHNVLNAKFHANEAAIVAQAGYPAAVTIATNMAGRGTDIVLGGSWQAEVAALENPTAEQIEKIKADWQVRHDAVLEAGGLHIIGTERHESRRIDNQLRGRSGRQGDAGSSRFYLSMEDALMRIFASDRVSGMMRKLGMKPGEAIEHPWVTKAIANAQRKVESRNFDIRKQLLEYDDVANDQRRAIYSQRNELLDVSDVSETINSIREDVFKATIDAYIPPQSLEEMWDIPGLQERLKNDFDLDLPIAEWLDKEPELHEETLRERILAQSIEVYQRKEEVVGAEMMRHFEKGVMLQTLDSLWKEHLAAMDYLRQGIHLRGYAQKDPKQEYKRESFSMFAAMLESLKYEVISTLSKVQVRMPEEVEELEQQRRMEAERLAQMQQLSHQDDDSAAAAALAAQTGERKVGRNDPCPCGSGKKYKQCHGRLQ

For the compound `OCCOc1nc(-c2ccccc2Cl)no1`, the Percent Effect is -1.86% in test [1]; 11% in test [2]; -5.12% in test [3]; 4.94% in test [4]; 4.9% with Trypanosoma cruzi; 18.6% in test [5]. The Percent Effect in test [6] is 20.4%; in the test listed under Homo sapiens, 24.7%; in [7], 6.45%; in test [8], 20%; in test [9] it was -5.57%.

Take `O=C(c1cccnc1)N1CC[C@H](OCC2CC2)[C@@H]1Cc1cccnc1`: the Percent Effect in test [1] is -0.924%; in test [2] it was 13.3%; in test [3], 5.44%; in test [4] it was -0.245%; in the test with Trypanosoma cruzi, -4.44%; in test [5], -43.2%. For the same compound, the Percent Effect in [6] was 2.73%; in the test filed under Homo sapiens, -15.6%; in test [7] it was 1.04%; in [8] it was -10%; in [9], -6.48%.

On to `CCN1CC(C(=O)N2CCC(Oc3ccccc3Cl)CC2)CC1=O` (stereo unspecified), for which the Percent Effect was -1.39% in test [1]; 2.74% in [2]; 6.94% in [3]; -1.45% in [4]; -11.5% in the test on Trypanosoma cruzi; -4.39% in [5]. In addition, the Percent Effect in test [6] is 16.7%; in the test filed under Homo sapiens it was 42.2%; in test [7], 3.12%; in test [8], -30.9%; in [9], -5.81%.

Consider `CN(C)C(=O)CSc1nnc(CCNC(=O)OC(C)(C)C)o1`, for which the Percent Effect in test [1] is -1.89%; in test [2] it was 9.33%; in [3], 6.95%; in [4] it was -7.38%; in the test with Trypanosoma cruzi it was -8.64%; in [5] it was -13.6%. The Percent Effect was 13.9% in test [6]; 10.4% in the test filed under Homo sapiens; -3.17% in test [7]; 2.56% in [8]; -10.9% in test [9].

On to `Cc1ncccc1CNCC1CCN(CC(O)c2ccccc2)CC1` (stereo unspecified), for which the Percent Effect in test [1] is -5.43%; in test [2] it was 13.9%; in [3] it was -5.86%; in test [4], 1.69%; in the test with Trypanosoma cruzi, -0.308%; in [5], -1.07%. The Percent Effect is 15.3% in test [6]; 3.05% in the test listed under Homo sapiens; 6.25% in test [7]; 17.7% in [8]; -29.1% in test [9].

Consider `CC(CN1CCOCC1)NC(=O)N(C)Cc1ccc(Cl)s1` (stereo unspecified), for which the Percent Effect in [1] was 0.481%; in test [2], 10.5%; in test [3], 2.51%; in test [4], -1.81%; in the test on Trypanosoma cruzi, -6.91%; in test [5], 0%. The Percent Effect in test [6] is 13.3%; in the test filed under Homo sapiens, 3.75%; in test [7], 6.38%; in test [8], 13%; in test [9], -2.62%.

For the compound `COc1cccc(NC(=O)N(CCO)Cc2ccsc2)c1`, the Percent Effect is -3.38% in test [1]; -6.94% in test [2]; 1.15% in [3]; -5.41% in test [4]; -4.96% in the test on Trypanosoma cruzi; -4.42% in [5]. Also, the Percent Effect in test [6] is 12.3%; in the test listed under Homo sapiens, 11.8%; in [7], 3.16%; in test [8] it was 5.13%; in test [9], -4.52%.

Turning to `CCOCCCNC(=O)c1cc(C)nc(N2CCCC2)n1`, the Percent Effect in [1] is -10.2%; in [2] it was 12%; in [3], -12.6%; in test [4], 7.96%; in the test with Trypanosoma cruzi, 4.91%; in [5] it was -11.1%. Further, the Percent Effect was 5.36% in test [6]; 8.1% in the test filed under Homo sapiens; 1.06% in test [7]; 10.3% in test [8]; -14% in test [9].

As for `Cc1ccc(OCCC(=O)NC2CCc3nccn3C2)cc1` (stereo unspecified), the Percent Effect was -6% in test [1]; 0% in test [2]; 7.39% in test [3]; 1.52% in test [4]; -1.07% in the test on Trypanosoma cruzi; -13% in [5]. The Percent Effect is 17.6% in test [6]; -12.9% in the test listed under Homo sapiens; 5.32% in test [7]; 13% in test [8]; -2.38% in test [9].

`CC(=O)Nc1ccc(-n2ccc3nc(N4CCCC4)ncc3c2=O)cc1`: the Percent Effect was -3.46% in test [1]; -9.33% in test [2]; 1.45% in [3]; 1.82% in test [4]; -2.36% in the test with Trypanosoma cruzi; 0.88% in test [5]. Also, the Percent Effect in [6] is 3.14%; in the test filed under Homo sapiens it was -5.51%; in test [7], 1.06%; in [8] it was -7.69%; in [9] it was 3.54%.

Regarding `O=C1CC2(CCN(CC3CCOC3)CC2)CN1Cc1cc(F)cc(F)c1` (stereo unspecified), the Percent Effect was -5.41% in [1]; 12.5% in test [2]; -5.76% in test [3]; 26.3% in [4]; 4.37% in the test with Trypanosoma cruzi; 16.3% in test [5]. Moreover, the Percent Effect in [6] was 9.65%; in the test filed under Homo sapiens it was -12.9%; in [7] it was 2.1%; in [8], 10.3%; in test [9] it was -4.1%.
